In the library only some 3.4% were active in any assay of this set; here they are far more common.
ADAM10 inh – ADAM10 inhibition, QFRET primary screen. recombinant ADAM10, EDANS/DABCYL FRET peptide cleavage, 3 h. O14672. 370,000 compounds, 0.62% hits. inhibition, % at 7 µM;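 active means inhibition above a per-campaign cutoff equal to the mean of compounds falling between control-based bounds plus 3 SD, cut at about 20% in these data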
PLC-beta3 inh – PLC-beta3 (human) inhibition, primary screen | Purified PLC-beta3, fluorogenic substrate, fluorescence | inhibition, % at 12.2 µM | 370,000 compounds, 0.18% hits | AID 720704; in the data active means inhibition above about 11%
sPLA2-III inh – Inhibits HGIII-sPLA2 liposome hydrolysis, primary screen; inhibition, % at 12.2 µM; AID 743126; Q9NZ20; 370,000 compounds, 0.56% hits; QFRET BODIPY PC-A2 liposome hydrolysis, fluorescence;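 active means inhibition above mean plus 3 SD of compounds lying within the high and low control bounds, cut at about 19% in these data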
Target sequence (Q9NZ20 whole entry, looked up): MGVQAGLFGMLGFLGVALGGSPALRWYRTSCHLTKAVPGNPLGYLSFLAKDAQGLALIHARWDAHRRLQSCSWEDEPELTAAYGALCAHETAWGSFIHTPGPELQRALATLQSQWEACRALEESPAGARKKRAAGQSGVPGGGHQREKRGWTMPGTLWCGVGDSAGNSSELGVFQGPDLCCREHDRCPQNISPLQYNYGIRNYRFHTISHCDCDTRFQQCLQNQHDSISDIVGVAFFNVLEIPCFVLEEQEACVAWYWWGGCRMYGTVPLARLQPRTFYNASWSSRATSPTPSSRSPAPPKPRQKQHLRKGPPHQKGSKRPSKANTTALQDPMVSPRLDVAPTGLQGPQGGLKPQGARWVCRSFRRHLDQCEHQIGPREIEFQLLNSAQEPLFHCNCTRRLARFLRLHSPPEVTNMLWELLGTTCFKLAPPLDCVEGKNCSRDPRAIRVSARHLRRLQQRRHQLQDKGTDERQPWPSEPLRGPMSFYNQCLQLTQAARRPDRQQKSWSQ
ADAM17 inh – ADAM17 inhibition, QFRET primary screen | P78536 | recombinant ADAM17, EDANS/DABCYL FRET peptide cleavage | inhibition, % at 6.95 µM | 370,000 compounds, 0.83% hits;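 active means inhibition above the mean of compounds lying between control limits plus 3 SD, set per campaign, cut at about 8.5% in these data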
KLK7 zymogen act – activators of human kallikrein-7 zymogen; P49862; purified proKLK7, EDANS-DABCYL substrate fluorescence; 100% is mature enzyme control, 0% vehicle; activation, % at 7 µM; 370,000 compounds, 0.9% hits; AID 652039;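 active means activation above the mean of all tested compounds plus 3 SD, computed per campaign excluding outliers beyond control limits, cut at about 13% in these data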
PLC-gamma1 inh – inhibitors of human phospholipase C gamma1 | P19174 | purified PLC-gamma1, fluorogenic substrate, fluorescence | inhibition, % at 12.2 µM | 370,000 compounds, 0.84% hits | AID 720700; in the data active means inhibition above about 9.5%
ADAM10 confirm – confirmation of inhibitors of human ADAM10; shares compounds with ADAM10 inh; ADAM10 QFRET peptide cleavage, EDANS fluorescence; inhibition, % at 6.95 µM; 2,100 compounds, 1% hits; AID 743208;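 active means inhibition above about 20% chosen separately for each screening run, limit read from the data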
ADAM17 counter – inhibits human ADAM17 in ADAM10 exosite counter-screen; shares compounds with ADAM10 inh; ADAM17 QFRET peptide cleavage, EDANS fluorescence; inhibition, % at 6.95 µM; 2,100 compounds, 0.5% hits;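 active means mean triplicate inhibition above the solvent-only control wells' mean plus 3 SD, cut at about 12% in these data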
ADAM10 counter – inhibits human ADAM10 in ADAM17 exosite counter-screen | shares compounds with ADAM17 inh | recombinant ADAM10, EDANS/DABCYL FRET peptide cleavage, 3 h | inhibition, % at 6.95 µM | 2,900 compounds, 47% hits | AID 743256;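 active means mean inhibition over the triplicate runs exceeds the activity threshold set in the earlier primary screen, cut at about 20% in these data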
ADAM17 confirm – confirmation of inhibitors of human ADAM17; shares compounds with ADAM17 inh; recombinant ADAM17, EDANS/DABCYL QFRET peptide cleavage; inhibition, % at 6.95 µM; 2,900 compounds, 65% hits;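 active means mean inhibition across replicates above the hit cutoff set in the primary screen, cut at about 8.5% in these data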
Numbers stand for hits; - = inactive; . = not tested or not shown.

SMILES	ADAM10 inh	PLC-beta3 inh	sPLA2-III inh	ADAM17 inh	KLK7 zymogen act	PLC-gamma1 inh	ADAM10 confirm	ADAM17 counter	ADAM10 counter	ADAM17 confirm
O=C(NCc1cccc(Cl)c1)c1ccc(S(=O)(=O)Nc2cccc(C(F)(F)F)c2)cc1	39	-	-	15	-	-	-	-	34	18
COc1ccc(N2CC(C(=O)Nc3ccc(S(=O)(=O)N4CCCC4)cc3)CC2=O)cc1 (configuration not stated)	-	-	-	-	-	-	.	.	.	.
O=C(COC(=O)c1cccc(NS(=O)(=O)c2ccc(F)c(F)c2)c1)NC(=O)NC1CCCCC1	28.0	-	-	12.9	-	-	-	-	-	10.5
CCOC(=O)c1ccccc1NC(=O)COC(=O)CSCC(=O)Nc1cc(C)on1	-	-	-	-	-	-	.	.	.	.
O=C(COc1cccc(Cl)c1)NNC(=S)Nc1ccccc1	-	-	-	9.8	-	-	.	.	-	9.7
COc1ccc(C2(c3ccc(OC)cc3)NC(=O)N(CC(=O)Nc3cc(C)ccc3OC)C2=O)cc1	22.1	-	-	9.3	-	-	-	-	33.1	16.5
CCCCC[C@H](C)N1C[C@@H](COCc2ccccc2)Oc2cc(N3CCC[C@H]3C(N)=O)ccc2S1(=O)=O	22.5	-	-	11.3	-	-	-	-	38.5	23.0
CN(c1ccccc1)S(=O)(=O)c1ccc(NC(=S)NC(=O)c2ccccc2)cc1	-	-	-	-	-	-	.	.	.	.
CCN(CC)S(=O)(=O)c1ccc(-c2cn3ccccc3n2)cc1	-	-	-	-	-	-	.	.	.	.
O=C(COc1ccc2c3c(c(=O)oc2c1)CCC3)N1CCCCC1	-	-	-	-	-	-	.	.	.	.
COc1ccc(C(=O)OCC(=O)NCc2ccco2)cc1S(=O)(=O)N1CCN(c2cccc(Cl)c2)CC1	28.6	-	-	16.9	-	-	-	-	28.2	18.2
COC(=O)[C@H](CCSC)NC(=O)c1cc2c(cn1)[nH]c1ccccc12	-	-	-	-	-	-	.	.	.	.
COc1ccc(C(C(=O)NC2CCCCC2)N(C(=O)c2sc(C)nc2C)c2ccccc2C)cc1 (configuration not stated)	19.8	-	-	9.6	-	9.9	-	-	-	-
COc1ccc(N2CCN(CCCNC(=O)CCc3cccc(F)c3)CC2)cc1	-	-	-	-	-	-	.	.	.	.
Cc1[nH]c2ccccc2c1C(=O)C(=O)N1CCN(c2cccc(Cl)c2)CC1	24.1	-	-	18.3	-	12.6	-	-	25.4	8.8
Cc1ccc(Oc2cc(NC(=O)CCCn3nc([N+](=O)[O-])cc3C)cc([N+](=O)[O-])c2)cc1	22.7	-	-	12.9	-	-	-	-	31.7	17.6
Cc1ccccc1CS(=O)(=O)Cc1ccc(C(=O)Nc2ccccc2C)o1	-	-	-	-	-	-	.	.	.	.
O=S(=O)(N[C@@H]1CCCC[C@H]1N1CCOCC1)c1ccc(Cl)cc1	-	-	-	-	.	-	.	.	.	.
O=C(NC(=S)Nc1cccc(Cl)c1N1CCCCC1)c1cccs1	-	-	-	-	-	-	.	.	.	.
O=C(COc1ccc(Cl)cc1)Nc1nc(-c2cccs2)cs1	22.9	-	-	9.7	-	-	-	-	-	-
CNC(=O)c1cc(Oc2ccc(NC(=O)Nc3ccc(Cl)c(C(F)(F)F)c3)cc2)ccn1	24.8	-	-	15.7	-	-	-	-	35.4	20.4
CN(C)[C@@H]1CCN(c2ccc3c(c2)O[C@@H]2CCN(C2)S3(=O)=O)C1	-	-	-	-	-	-	.	.	.	.
Cc1ccc(NC(=O)C(OC(=O)c2ccc(NC(N)=O)cc2)c2ccccc2)cc1Cl (configuration not stated)	31.8	-	-	18.1	-	-	-	-	-	9.7
C=CCN(c1ccccc1OC)S(=O)(=O)c1cccc(C(=O)OCC(=O)c2c[nH]c3ccccc23)c1	22.6	-	-	8.8	-	-	-	-	31.8	19.2
COC(=O)[C@H](CC(C)C)N(CCCc1cn(CC2CCCCC2)nn1)S(=O)(=O)c1ccccc1Br	-	-	-	-	-	-	.	.	.	.
SMILES	ADAM10 inh	PLC-beta3 inh	sPLA2-III inh	ADAM17 inh	KLK7 zymogen act	PLC-gamma1 inh	ADAM10 confirm	ADAM17 counter	ADAM10 counter	ADAM17 confirm
COc1ccccc1OCCOc1ccccc1/C=N/n1cnnc1	-	-	-	-	-	-	.	.	.	.
CC(C)C[C@H](NC1(C(=O)NC2CCCCC2)CCN(C(=O)OC(C)(C)C)CC1)C(=O)NCCc1c[nH]c2ccccc12	-	-	-	-	.	-	.	.	.	.
Cc1cc(C(=O)O)c(C)o1	-	-	-	-	-	-	.	.	.	.
Cc1ccc(NC(=O)c2cc3c(s2)CCCC3)cc1S(=O)(=O)Nc1ccccc1Cl	25	-	-	16	-	-	52	15	22	15
CCc1c(C#N)c(SCCC(=O)Nc2ccc(F)cc2)nc2c1C(=O)CC(C)(C)C2	31	-	-	10.0	-	-	-	-	33	13
Cc1ccc(CN2CCC[C@]3(N[C@H](c4ccc(C(F)(F)F)cc4)[C@@H]4C(=O)N(Cc5ccccc5)C(=O)[C@@H]43)C2=O)cc1	20.2	-	-	9.7	-	-	-	-	38.0	21.6
Cc1ccc(S(=O)(=O)Nc2ccc(-c3nnc(SCc4ccccc4Cl)o3)cc2)cc1	23.3	-	-	9.6	-	-	-	-	33.6	17.1
COc1ccc(NC(=O)Cn2nnc(-c3ccccc3)c2COc2ccc3ccccc3c2)cn1	20.1	-	-	11.5	-	-	-	-	30.9	16.7
CC1(c2nnnn2Cc2ccccc2)CCCCC(=O)N1Cc1cccs1 (configuration not stated)	-	-	-	-	-	-	.	.	.	.
COc1ccc(-c2cc(N3CCCC3)n3ncnc3n2)cc1	-	-	-	-	-	-	.	.	.	.
COC(=O)c1ccc(CNCC(O)COc2ccc(-c3ccccc3)cc2)cc1 (configuration not stated)	-	-	-	-	-	-	.	.	.	.
